According to PubChem BioAssay (NCATS):
Where “and” joins values, the source holds several entries; their conditions need not be identical. Equal entries are not always repeated. Records with an inconclusive call do not appear. Calls of active or inactive are those of the source. Calls follow the shape of the dose curve; as a rule, active = well fitted curve in the direction sought with a large enough effect; inconclusive = small, poorly fitted or top-dose-only effect, or another doubt; inactive = no such curve, though single readings can be large; an effect the other way counts as inactive or inconclusive. Where a SMILES comes first, the peptide text is derived from it. Bridges are numbered along the chain shown (N, C = ends). [ ]: non-standard residue; d: D form. The star is where a group is joined. ξ: configuration not given here. d(aThr) = C[C@@H](O)[C@@H](N)C(=O)O; ξThr(3R) = C[C@@H](O)C(N)C(=O)O; X3 = CC[C@@H](C)CCCCC(=O)*; dDab = NCC[C@@H](N)C(=O)O

Assays:
[1] = qHTS Assay for Identifying Gametocytocidal Compounds (AID 743244);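 also: actives lower the fluorescent signal which means gametocytes are killed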; conditions: P. falciparum 3D7 stage III-V gametocytes, alamarBlue, 72 h; max response: active compounds read low
In short: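 Late gametocytes (III–V), P. falciparum 3D7; 72 h drug, then 24 h alamarBlue; resazurin reduction read by fluorescence.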

[2] = qHTS assay to identify small molecule inhibitors of chordoma cells - UCH-1 (AID 1259355); also: nearly all actives have a fitted effect of over 55% in size
In short: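 A 48hr growth-inhibition format: each drug tested at 15 concentrations together with added auranofin, camptothecin, doxorubicin, rubitecan and topotecan, with cell viability quantified as CellTiter-Glo luminescence.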

[3] = qHTS assay to identify small molecule inhibitors of chordoma cells - UCH-2 (AID 1259356); also: series mostly up to about 46 µM
% is scaled to controls: 0 for no effect and ±100 for the full control effect.

O=c1[nH]c(=O)n([C@H]2C[C@H](O)[C@@H](CO)O2)cc1/C=C/Br
inactive: max response [1] 6.97% | Potency [2] | Potency [3]

CCN(CC)CCC(=O)N1c2ccccc2Sc2ccc(Cl)cc21
inactive: max response [1] 2.51% | Potency [2] | Potency [3]

COc1ccc(C(=O)c2ccc(C)cc2)c(O)c1
inactive: max response [1] -6.86% | Potency [2] | Potency [3]

CCN(CC)CCOC[C@H]1O[C@@H](O)[C@H](OCCN(CC)CC)[C@@H](O)[C@@H]1O
inactive: max response [1] 6.01% | Potency [2] | Potency [3]

CCCc1nc(C(C)(C)O)c(C(=O)OCc2oc(=O)oc2C)n1Cc1ccc(-c2ccccc2-c2nn[nH]n2)cc1
inactive: max response [1] 48.2% | Potency [2] | Potency [3]

COC(=O)C(CN)c1c[nH]c2ccc(OC)cc12 (stereo unspecified)
inactive: max response [1] -6.34% | Potency [2] | Potency [3]

CCOC(=O)Oc1c(OC)cc(C(=O)O[C@@H]2C[C@@H]3CN4CCc5c([nH]c6cc(OC)ccc56)[C@H]4C[C@@H]3[C@H](C(=O)OC)[C@H]2OC)cc1OC
inactive: max response [1] 3.15% | Potency [2] | Potency [3]

N=C(N)c1ccc(/C=C/c2ccc(C(=N)N)cc2O)cc1
inactive: max response [1] 21.7% | Potency [2] | Potency [3]

CCCCCCCCCCCCOCCCN
inactive: max response [1] -2.81% | Potency [2] | Potency [3]

CCCCC[C@H](O)/C=C/[C@@H]1[C@H]2C/C(=C/CCCC(=O)O)O[C@H]2C[C@H]1O
inactive: max response [1] 18.5% | Potency [2] | Potency [3]

Cc1ccc(C(C)(C)c2ccc(C)cc2)cc1
inactive: max response [1] 17% | Potency [2] | Potency [3]

NC(=O)Oc1ccc(Cc2ccccc2)cc1
inactive: max response [1] -7.34% | Potency [2] | Potency [3]

CC(C)OC(=O)Nc1ccc2nc(-c3cscn3)[nH]c2c1
inactive: max response [1] -0.783% | Potency [2] | Potency [3]

CC1(O)CCC(C(C)(C)O)CC1 (stereo unspecified)
inactive: max response [1] 5.51% | Potency [2] | Potency [3]

CCC(O)c1ccccc1 (stereo unspecified)
inactive: max response [1] 11% | Potency [2] | Potency [3]

O=C(O)[C@@H]1C[C@H](CP(=O)(O)O)CCN1
inactive: max response [1] 11.7% | Potency [2] | Potency [3]

CC(C)CCC[C@@H](C)[C@H]1CC(=O)C2=C3CC[C@H]4C[C@@H](O)CC[C@]4(C)[C@H]3CC[C@@]21C
inactive: max response [1] 5.28% | Potency [2] | Potency [3]

CC(C)(COP(=O)(O)OP(=O)(O)OC[C@H]1O[C@@H](n2cnc3c(N)ncnc32)[C@H](O)[C@@H]1OP(=O)(O)O)C(O)C(=O)NCCC(=O)NCCS (stereo partly specified)
inactive: max response [1] -9.49% | Potency [2] | Potency [3]

Cc1cccc(Nc2ncccc2C(=O)O)c1C
inactive: max response [1] 39.6% | Potency [2] | Potency [3]

CCCCCCCCCC(=O)NO
inactive: max response [1] -1.94% and 4.66% | Potency [2] | Potency [3]

CN1CCN(C(c2ccccc2)c2ccc(Cl)cc2)CC1 (stereo unspecified)
inactive: max response [1] 1.98% | Potency [2] | Potency [3]

C=CC1=C(C(=O)O)N2C(=O)[C@@H](NC(=O)/C(=N/OCC(=O)O)c3csc(N)n3)[C@H]2SC1 (stereo in doubt)
inactive: max response [1] -1.34% | Potency [2] | Potency [3]

CC[C@H](C)[C@@H]1NC(=O)[C@H](Cc2ccc(O)cc2)NC(=O)[C@@H](N)CSSC[C@@H](C(=O)N2CCC[C@H]2C(=O)N[C@@H](CC(C)C)C(=O)NCC(N)=O)NC(=O)[C@H](CC(N)=O)NC(=O)[C@H](CCC(N)=O)NC1=O
inactive: max response [1] 0.419% | Potency [2] | Potency [3]

CC12CCC(C1)C(C)(C)C2=O (stereo unspecified)
inactive: max response [1] -0.872% | Potency [2] | Potency [3]

OC[C@H]1OC([S-])[C@H](O)[C@@H](O)[C@@H]1O.[Au+] (stereo partly specified)
inactive: max response [1] -13.3% | Potency [2] | Potency [3]

CC1(C)[C@H]2CC[C@]1(C)[C@H](O)C2
inactive: max response [1] 0.139% | Potency [2] | Potency [3]

CCOC(=O)[C@H](CS)NCCN[C@@H](CS)C(=O)OCC
inactive: max response [1] 2.46% | Potency [2] | Potency [3]

CC[C@@H](C)CCCCC(=O)N[C@H](CCN)C(=O)N[C@@H](C(=O)N[C@H](CCN)C(=O)N[C@@H]1CCNC(=O)C([C@@H](C)O)NC(=O)[C@@H](CCN)NC(=O)[C@@H](CCN)NC(=O)[C@@H](CC(C)C)NC(=O)[C@@H](Cc2ccccc2)NC(=O)[C@@H](CCN)NC1=O)[C@@H](C)O (stereo partly drawn) (X3-[dDab][d(aThr)][dDab][dDab][dDab][dF][dL][dDab][dDab][ξThr(3R)]; lactam 4-C)
inactive: max response [1] 13.9% | Potency [2] | Potency [3]

C[C@H](NCCc1ccc(O)cc1)[C@H](O)c1ccc(O)cc1
inactive: max response [1] 10.2% | Potency [2] | Potency [3]

CO/N=C(\C(=O)N[C@@H]1C(=O)N2C(C(=O)O)=C(CSC(=O)c3ccco3)CS[C@H]12)c1csc(N)n1
inactive: max response [1] -2.3% | Potency [2] | Potency [3]

CC(C)[C@@H](N)C(=O)O
inactive: max response [1] 7.16% | Potency [2] | Potency [3]

CC(=O)NCCCS(=O)(=O)O
inactive: max response [1] 7.56% | Potency [2] | Potency [3]

CC(C)=CCC/C(C)=C/CC/C(C)=C/CC/C=C(\C)CC/C=C(\C)CCC=C(C)C
inactive: max response [1] -7.41% and 5.06% | Potency [2] | Potency [3]

CC(=O)N[C@@H](C=O)[C@@H](O)[C@H](O)[C@H](O)CO
inactive: max response [1] 11.4% | Potency [2] | Potency [3]

COc1cc2c(cc1OC)[C@@H](c1ccccc1)CN(C)CC2
inactive: max response [1] -3.71% | Potency [2] | Potency [3]

c1ccc2c(c1)OCC(CN1CCCCC1)O2 (stereo unspecified)
inactive: max response [1] -2.04% | Potency [2] | Potency [3]

CNCC(O)c1ccc(OC(=O)C(C)(C)C)c(OC(=O)C(C)(C)C)c1 (stereo unspecified)
inactive: max response [1] -11.6% | Potency [2] | Potency [3]

O=C(Cc1cccs1)N[C@@H]1C(=O)N2C(C(=O)[O-])=C(C[n+]3ccccc3)CS[C@H]12
inactive: max response [1] 7.46% | Potency [2] | Potency [3]

O=C1c2ccccc2CN2C(=O)c3ccccc3CN12
inactive: max response [1] 10.5% | Potency [2] | Potency [3]

Cc1ccc(S(=O)(=O)NC(=O)N[C@@H](C)Cc2ccccc2)cc1
inactive: max response [1] 23.6% | Potency [2] | Potency [3]

CC(C)(CO)[C@@H](O)C(=O)NCCC(=O)NCCSSCCNC(=O)CCNC(=O)[C@H](O)C(C)(C)CO
inactive: max response [1] 8.29% | Potency [2] | Potency [3]

COC(=O)[C@@H](N)CS
inactive: max response [1] 0.957% | Potency [2] | Potency [3]

C=C1[C@H](CO)[C@@H](O)C[C@@H]1n1cnc2c(=O)[nH]c(N)nc21
inactive: max response [1] 18.1% | Potency [2] | Potency [3]

CCOC(=S)SSC(=S)OCC
inactive: max response [1] 0.863% | Potency [2] | Potency [3]

CC[C@H]1OC(=O)C[C@@H](O)[C@H](C)[C@@H](O[C@@H]2O[C@H](C)[C@@H](O[C@H]3C[C@@](C)(O)[C@@H](O)[C@H](C)O3)[C@H](N(C)C)[C@H]2O)[C@@H](CC=O)C[C@@H](C)C(=O)/C=C/C(C)=C/[C@@H]1CO[C@@H]1O[C@H](C)[C@@H](O)[C@@H](OC)[C@H]1OC
inactive: max response [1] 19.1% and -3.87% | Potency [2] | Potency [3]

CC(=O)N[C@@H]([C@@H](O)[C@H](O)[C@H](O)CO)[C@@H](O)CC(=O)C(=O)O
inactive: max response [1] 14.7% | Potency [2] | Potency [3]

Cc1cc2nc3c(=O)[nH]c(=O)nc-3n(C[C@H](O)[C@H](O)[C@H](O)COP(=O)(O)OP(=O)(O)OC[C@H]3O[C@@H](n4cnc5c(N)ncnc54)[C@H](O)[C@@H]3O)c2cc1C
inactive: max response [1] -3.17% | Potency [2] | Potency [3]

CC(C)CCC[C@@H](C)[C@H]1CC[C@H]2[C@@H]3CC[C@@H]4C[C@H](O)CC[C@]4(C)[C@H]3CC[C@]12C
inactive: max response [1] -3.57% | Potency [2] | Potency [3]

NC(=O)c1ccc[n+]([C@@H]2O[C@H](COP(=O)([O-])OP(=O)(O)OC[C@H]3O[C@@H](n4cnc5c(N)ncnc54)[C@H](O)[C@@H]3O)[C@@H](O)[C@H]2O)c1
inactive: max response [1] 2.6% | Potency [2] | Potency [3]

CC1CC(O)CC(C)(C)C1 (stereo unspecified)
inactive: max response [1] -5.15% | Potency [2] | Potency [3]

O=C(NNCNNC(=O)c1ccncc1)c1ccncc1
inactive: max response [1] 16.9% | Potency [2] | Potency [3]

C=C1CC[C@H](O)CC1=C/C=C1\CCC[C@]2(C)[C@@H]([C@H](C)CCCC(C)(C)O)CC[C@@H]12
inactive: max response [1] -5.02% | Potency [2] | Potency [3]

CC(=O)[C@@]1(O)CC[C@H]2[C@@H]3C=C(Cl)C4=CC(=O)[C@@H]5C[C@@H]5[C@]4(C)[C@H]3CC[C@@]21C
inactive: max response [1] 3.29% | Potency [2] | Potency [3]

NS(=O)(=O)c1cc2c(cc1Cl)NC(Cc1ccccc1)NS2(=O)=O (stereo unspecified)
inactive: max response [1] 18.5% | Potency [2] | Potency [3]

CC(C)CN(C[C@@H](OP(=O)(O)O)[C@H](Cc1ccccc1)NC(=O)O[C@H]1CCOC1)S(=O)(=O)c1ccc(N)cc1
inactive: max response [1] -7.76% | Potency [2] | Potency [3]

CC(=O)Nc1ccc(OC(=O)c2ccccc2O)cc1
inactive: max response [1] -4.48% | Potency [2] | Potency [3]

CC(=O)Oc1cc(C(F)(F)F)ccc1C(=O)O
inactive: max response [1] 17% | Potency [2] | Potency [3]

O=C(O)c1cc(N=Nc2ccc(O)c(C(=O)O)c2)ccc1O
inactive: max response [1] 0.0283% | Potency [2] | Potency [3]

Cc1ncc(C[n+]2csc(CCO)c2C)c(N)n1
inactive: max response [1] 2.57% | Potency [2] | Potency [3]

CSCCC(N)C(=O)O (stereo unspecified)
inactive: max response [1] -5.15% | Potency [2] | Potency [3]

O=S(=O)(O)CCCS(=O)(=O)O
inactive: max response [1] 2.64% | Potency [2] | Potency [3]

CC/C=C\C/C=C\C/C=C\C/C=C\C/C=C\C/C=C\CCC(=O)O
inactive: max response [1] -1.97% | Potency [2] | Potency [3]
